Drawing on PubChem BioAssay (EPA / NIEHS), this text covers outcome and AC50 for 18 molecules.

Structures are written as SMILES. Results filed as inconclusive are left out. Active and inactive are the calls of the source. Rule for the calls: active = hit-call score of the fitted dose curve at least 0.9, where 1 is the maximum; inconclusive = response in the unintended direction; inactive = score below 0.9.

Nuclear receptor subfamily 4 group A member 2 (Homo sapiens), sequence (P43354 whole entry, looked up, the tested form may be a part): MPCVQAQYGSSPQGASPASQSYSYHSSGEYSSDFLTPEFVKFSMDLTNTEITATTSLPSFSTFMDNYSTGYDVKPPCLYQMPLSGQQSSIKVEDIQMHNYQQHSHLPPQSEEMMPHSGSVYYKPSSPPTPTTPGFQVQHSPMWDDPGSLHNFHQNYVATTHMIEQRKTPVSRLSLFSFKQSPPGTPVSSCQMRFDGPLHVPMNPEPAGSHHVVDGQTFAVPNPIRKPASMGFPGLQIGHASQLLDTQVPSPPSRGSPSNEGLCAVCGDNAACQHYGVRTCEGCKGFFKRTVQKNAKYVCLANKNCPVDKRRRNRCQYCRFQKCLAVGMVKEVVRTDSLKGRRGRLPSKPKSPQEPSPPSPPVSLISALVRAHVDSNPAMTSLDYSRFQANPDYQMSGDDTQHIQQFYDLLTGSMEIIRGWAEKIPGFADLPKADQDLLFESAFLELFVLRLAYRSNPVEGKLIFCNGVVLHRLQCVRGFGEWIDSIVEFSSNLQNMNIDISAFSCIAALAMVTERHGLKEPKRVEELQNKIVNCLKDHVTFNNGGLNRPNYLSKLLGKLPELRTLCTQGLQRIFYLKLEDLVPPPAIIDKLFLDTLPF

Test system in the first test: not listed separately
Put plainly: ATG_M_32_TRANS: Attagene TRANS-FACTORIAL HepG2 Assay for M32 Transcription Factor (Internal Marker) (AID 2282984).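 Note: transcript level of a background control reporter unit measured by RT-PCR and capillary electrophoresis.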 To be noted: HepG2 Attagene TRANS M32 internal marker reporter. The method in brief:
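Internal background reporter in transfected HepG2: after 24 h chemical exposure, RNA reverse-transcribed, reporter cDNA amplified, fluorescently labelled and HpaI-cut, then sized by capillary electrophoresis. Gain of signal fitted against DMSO control.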
For `CC(O)CCO` (stereo not drawn), the result was inactive. Still for that read-out and setting: with `C1=Cc2cccc3cccc1c23` the entry was “inactive”. Still for that read-out and setting: with `COC(=O)Nc1nc2ccccc2[nH]1` the entry was “inactive”. The same measure, in the same setting: for `C[N+](C)(C)CC1CO1` (stereo not drawn) the value was “inactive”; for `OCCOCCO`, “inactive”.

Take `[O-][Cl+]O`: the molecule was called inactive. For the molecule `COc1cc(C=O)cc2c1[C@H](COC(N)=O)[C@]1(OC(C)=O)ON2C[C@H]2[C@@H]1N2C(C)=O`, the outcome was inactive. Still for that read-out and setting: for `Cc1ccc(N)cc1` the value was “inactive”; for `CS(=O)(=O)NC(=O)c1cc(Oc2ccc(C(F)(F)F)cc2Cl)ccc1[N+](=O)[O-]`, “inactive”.

The target of the next test is Nuclear receptor subfamily 4 group A member 2 (Homo sapiens) (UniProt P43354). Put plainly: ATG_NURR1_TRANS: Attagene TRANS-FACTORIAL HepG2 Assay for human Nuclear Receptor Related Protein 1 (NURR1) (AID 2282985). To be noted: HepG2 Attagene TRANS reporter, mRNA readout. The method in brief:
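Reporter transcript induction, measured by RT-PCR with fluorescent labelling, HpaI digestion and capillary electrophoresis, after 24 hr dosing of human HepG2 cells transiently expressing an exogenous NR-Gal4 fusion with GAL4-UAS-driven reporters; DMSO as baseline.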
On to `N#CC(Br)(Br)C(N)=O`, for which the outcome was inactive.

As to `CC(C)(C)OOC(C)(C)CCC(C)(C)OOC(C)(C)C`, the outcome was inactive. The same measure, in the same setting: for `CC(O)CCO` (stereo not drawn) the value was “inactive”; for `C1=Cc2cccc3cccc1c23`, “inactive”.

In the case of `CCCCC(CC)COC(=O)c1ccc(C(=O)OCC(CC)CCCC)c(C(=O)OCC(CC)CCCC)c1` (stereo not drawn), the outcome was inactive.

As for `COC(=O)Nc1nc2ccccc2[nH]1`, the result was inactive.

With `Clc1ccc(Cl)c(Cl)c1`, the call was inactive. On the same count and under the same terms, with `CCN(CC)CCO` the entry was “inactive”; with `OCCCBr`, “inactive”. The same measure, in the same setting: with `[O-][Cl+]O` the entry was “inactive”; with `O=Cc1ccco1`, “inactive”.

Take `Cc1ccc(N)cc1`: the molecule was classed as inactive. Still for that read-out and setting: with `ClC1=C(Cl)[C@]2(Cl)[C@H]3[C@H]([C@@H]4C=C[C@H]3C4)[C@@]1(Cl)C2(Cl)Cl` the entry was “inactive”. As usually defined, the AC50 is the midpoint of the concentration-response curve, whichever way the signal moves. Take `c1ccc2c(c1)-c1cccc3cccc-2c13`: the AC50 was 160 µM (active).
